From PubChem BioAssay (EPA / NIEHS) come the findings set out here.

Calls of active or inactive are those of the source. How the source made its calls: active means hit-call score of the fitted dose curve at least 0.9, where 1 is the maximum; inactive means score below 0.9.

A short description of the first experiment: ATG_TCF_b_cat_CIS: Attagene CIS-FACTORIAL HepG2 Assay for human T-Cell-Factor with beta-catenin (TCF/b-cat) (AID 2282965). The following applies: HepG2 TCF/beta-catenin cis-reporter transcription, actives raise or lower the signal. In short, it runs like this:
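Endogenous TCF/LEF activity read as reporter transcript level via RT-PCR and capillary electrophoresis fluorescence in transfected HepG2, 24 h exposure; gain or loss of signal fitted against DMSO controls.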
`CCOC(=O)c1ccc(C)cc1`: the compound was called inactive.

As for `c1ccc(Nc2cccc3ccccc23)cc1`, the AC50 was 50.8 µM (active).

Consider `CCCCCCCC(=O)OCC`, for which the call was inactive.

On to `COC(=O)CC(C)CCC=C(C)C` (centres undefined), for which the compound was called inactive.

As for `CC(C)(CO)COC(=O)C(C)(C)CO`, the compound was called inactive.

For the compound `C[Si](C)(C)N[Si](C)(C)C`, the compound was classed as inactive.

`C=CC(C)(CCC=C(C)C)OC(=O)C=Cc1ccccc1` (centres undefined): the call was inactive.

With `[Cl][Eu]([Cl])[Cl]`, the call was inactive.

For the compound `CC(C)(C)C1CCC(=O)CC1`, the compound was called inactive.

Take `CCN(CC)c1cccc(C)c1`: the compound was classed as inactive.

`Fc1ccc(Br)cc1`: the result was inactive.

`CCCc1ccc(O)c(OC)c1`: the call was inactive.

Take `COC(OC)(C(=O)c1ccccc1)c1ccccc1`: the call was inactive.

In the case of `CCc1cccc(C)c1N`, the result was inactive.

`CCCCOCCOCCOC(C)=O`: the compound was classed as inactive.

Consider `CCCCC(CC)COS(=O)(=O)O` (centres undefined), for which the compound was called inactive.

Regarding `CCOC(=O)C1=NOC(c2ccccc2)(c2ccccc2)C1`, the call was inactive.

For `CCC[Si](OC)(OC)OC`, the outcome was inactive.

Regarding `CCCCC(CC)COC(=O)/C=C/c1ccc(OC)cc1` (centres undefined), the compound was classed as inactive.

Consider `CCCCCCCCCCCCCCCCCCOS(=O)(=O)O`, for which the half-maximal activity concentration (AC50) was 17.3 µM (active).

On to `COc1ccc(C(=O)/C(Br)=C\C(=O)O)cc1`, for which the outcome was inactive.

As to `CC(=O)OCCc1ccccc1`, the result was inactive.

With `CCCCCCOc1ccc(N)cc1`, the compound was classed as inactive.

On to `OCCCc1ccccc1`, for which the compound was called inactive.

Regarding `C=C(C)C1CC=C(C)C(OC(C)=O)C1` (centres undefined), the compound was classed as inactive.

`CCC1COC(=O)O1` (centres undefined): the compound was classed as inactive.

For `O=C(O)/C=C/c1ccccc1`, the compound was called inactive.

Consider `CCCCCCOC(=O)CCCCC(=O)OCCCCCC`, for which the compound was classed as inactive.

`Cc1ccc(S(=O)(=O)N=C=O)cc1`: the compound was called inactive.

In the case of `CC(C)(O)Cc1ccccc1`, the result was inactive.

Turning to `CCOC(=O)/C=C\C(=O)OCC`, the compound was classed as inactive.

On to `COc1nccnc1CC(C)C`, for which the compound was called inactive.

Take `CCOC(=O)C1=NN(c2ccc(Cl)cc2Cl)C(C)(C(=O)OCC)C1` (centres undefined): the outcome was inactive.

Consider `C=CC(=O)O[C@H]1C[C@@H]2CC[C@@]1(C)C2(C)C`, for which the result was inactive.

Consider `Nc1ccc(O)c([N+](=O)[O-])c1`, for which the call was inactive.

`Oc1c(Cl)cc(Cl)c(Cl)c1Cl`: the outcome was inactive.

In the case of `C=C(C)C(=O)OCCOC(=O)C(=C)C`, the compound was called inactive.

A further experiment can be described thus: ATG_TAL_CIS: Attagene CIS-FACTORIAL HepG2 Assay for human TAL Basal Promoter (AID 2282966).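 Further: background control endpoint measuring basal TAL promoter reporter mRNA not a specific factor.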 The following applies: HepG2 Attagene cis-factorial TAL promoter reporter; actives raise or lower the signal. The essentials: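 Background-control endpoint: basal TAL promoter reporter transcripts in transiently transfected HepG2, measured 24 h after dosing. Read-out by RT-PCR with fluorescent primer extension and capillary electrophoresis; gain or loss of signal fitted relative to DMSO.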
`CCOC(=O)c1ccc(C)cc1`: the compound was classed as inactive.

For `c1ccc(Nc2cccc3ccccc23)cc1`, the result was inactive.

For `CCCCCCCC(=O)OCC`, the compound was classed as inactive.

Take `COC(=O)CC(C)CCC=C(C)C` (centres undefined): the compound was called inactive.

`CC(C)(CO)COC(=O)C(C)(C)CO`: the outcome was inactive.

As for `C[Si](C)(C)N[Si](C)(C)C`, the call was inactive.

`C=CC(C)(CCC=C(C)C)OC(=O)C=Cc1ccccc1` (centres undefined): the compound was called inactive.

For `[Cl][Eu]([Cl])[Cl]`, the compound was called inactive.

For the compound `CC(C)(C)C1CCC(=O)CC1`, the outcome was inactive.

Regarding `CCN(CC)c1cccc(C)c1`, the result was inactive.

Regarding `Fc1ccc(Br)cc1`, the compound was classed as inactive.

As to `CCCc1ccc(O)c(OC)c1`, the outcome was inactive.

Regarding `COC(OC)(C(=O)c1ccccc1)c1ccccc1`, the compound was called inactive.

Take `CCc1cccc(C)c1N`: the result was inactive.

With `CCCCOCCOCCOC(C)=O`, the outcome was inactive.

Turning to `CCCCC(CC)COS(=O)(=O)O` (centres undefined), the compound was classed as inactive.

`CCOC(=O)C1=NOC(c2ccccc2)(c2ccccc2)C1`: the outcome was inactive.

Turning to `CCC[Si](OC)(OC)OC`, the call was inactive.

In the case of `CCCCC(CC)COC(=O)/C=C/c1ccc(OC)cc1` (centres undefined), the result was inactive.

For the compound `CCCCCCCCCCCCCCCCCCOS(=O)(=O)O`, the result was inactive.

`COc1ccc(C(=O)/C(Br)=C\C(=O)O)cc1`: the result was inactive.

Turning to `CC(=O)OCCc1ccccc1`, the outcome was inactive.

Turning to `CCCCCCOc1ccc(N)cc1`, the compound was called inactive.

For `OCCCc1ccccc1`, the compound was called inactive.

As for `C=C(C)C1CC=C(C)C(OC(C)=O)C1` (centres undefined), the compound was classed as inactive.

Take `CCC1COC(=O)O1` (centres undefined): the compound was classed as inactive.

As for `O=C(O)/C=C/c1ccccc1`, the result was inactive.

As to `CCCCCCOC(=O)CCCCC(=O)OCCCCCC`, the result was inactive.

Take `Cc1ccc(S(=O)(=O)N=C=O)cc1`: the outcome was inactive.

For the compound `CC(C)(O)Cc1ccccc1`, the compound was called inactive.

For `CCOC(=O)/C=C\C(=O)OCC`, the call was inactive.

For `COc1nccnc1CC(C)C`, the compound was classed as inactive.

On to `CCOC(=O)C1=NN(c2ccc(Cl)cc2Cl)C(C)(C(=O)OCC)C1` (centres undefined), for which the outcome was inactive.

In the case of `C=CC(=O)O[C@H]1C[C@@H]2CC[C@@]1(C)C2(C)C`, the compound was classed as inactive.

`Nc1ccc(O)c([N+](=O)[O-])c1`: the compound was called inactive.

For the compound `Oc1c(Cl)cc(Cl)c(Cl)c1Cl`, the compound was classed as inactive.

For the compound `C=C(C)C(=O)OCCOC(=O)C(=C)C`, the outcome was inactive.
